From PubChem
A selection: hits, their analogues and other compounds. The true share with any hit is near 12%.
BAZ2B block: qHTS Assay for Inhibitors of BAZ2B. Bromodomain adjacent to zinc finger domain protein 2B (Homo sapiens), Q9UIF8. AlphaScreen BAZ2B-H3K14Ac peptide displacement. Potency, µM (top dose mostly 114 µM), for inactives: at the top dose activity change, negative = inhibition, usual class: inhibitors. 360,000 tested, 4.4% active. AID 504333, 2011; note: % is set by controls: 0 for no effect and ±100 for the full control effect; nearly all actives have a fitted effect of over 60% in size
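In this displacement format the biotinylated H3(5-23) peptide acetylated at Lys14 serves as ligand at 50 nM, with BAZ2B at 50 nM in PBS pH 7.4 containing 0.01% Tween-20. Donor and acceptor beads are 10 ug/mL final.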
HP1b chromo inh: HTS for Inhibitors of HP1-beta Chromodomain Interactions with Methylated Histone Tails | Chromobox protein homolog 1 (Homo sapiens), P83916 | AlphaScreen HP1-beta / biotin-H3K9me3 peptide binding | Potency, µM (highest dose often 114 µM), for inactives: at the highest dose activity change, negative = inhibition, hits mostly inhibitors | 390,000 tested, 0.56% active | AID 540317, 2011; note: nearly all actives have a fitted effect of over 70% in size
Target sequence (P83916 whole entry, looked up): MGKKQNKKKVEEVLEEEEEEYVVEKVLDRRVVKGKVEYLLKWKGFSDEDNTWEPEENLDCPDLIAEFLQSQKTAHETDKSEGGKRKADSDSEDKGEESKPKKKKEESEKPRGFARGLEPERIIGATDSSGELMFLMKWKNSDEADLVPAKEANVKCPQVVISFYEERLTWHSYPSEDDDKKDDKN
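Compound inhibition of the preformed complex between 50 nM HP1-beta and 50 nM biotinylated H3K9me3 peptide was read by AlphaScreen. Buffer was PBS pH 7.4 with 0.01% Tween-20. Incubations ran 30 min at room temperature, with 10 ug/mL donor/acceptor beads.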
L3MBTL1 inh: qHTS Assay for the Inhibitors of L3MBTL1; Lethal(3)malignant brain tumor-like protein 1 (Homo sapiens), Q9Y468; AlphaScreen L3MBTL1–H3K9me1 peptide binding; Potency, µM (highest dose often 57.1 µM), without a hit: at the highest dose activity, negative = inhibition, usual class: inhibitors; 230,000 tested, 0.66% active; AID 485360, 2010; note: % is set by controls: 0 for no effect and ±100 for the full control effect; nearly all actives have a fitted effect of over 60% in size
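AlphaScreen assay: L3MBTL1 (50 nM final) was preincubated 30 min at room temperature with biotinylated H3(1-15)K9me1 peptide (75 nM final), then 30 min with library compounds; streptavidin donor and nickel chelate acceptor beads (10 ug/mL final) added, 30 min dark.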
JMJD2A Tudor inh: qHTS Assay for Inhibitors of JMJD2A-Tudor Domain; Lysine-specific demethylase 4A (Homo sapiens), O75164; Potency, µM (top dose mostly 114 µM), for inactives: top-dose activity change, negative = inhibition, hits mostly inhibitors; 390,000 tested, 4.4% active; AID 504339, 2011; AlphaScreen JMJD2A-Tudor / H3K4me3 peptide binding; note: % is set by controls: 0 for no effect and ±100 for the full control effect; nearly all actives have a fitted effect of over 50% in size
Sfp PPTase inh: qHTS Assay for Inhibitors of Bacillus subtilis Sfp phosphopantetheinyl transferase (PPTase); Biochemical Sfp PPTase activity, qHTS; 4'-phosphopantetheinyl transferase ffp (Bacillus subtilis), Q9F4F7; 310,000 tested, 3.5% active; Potency, µM, for the others: largest response in the series, negative = inhibition, usual class: inhibitors;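 note: the enzyme is Sfp with the accession as filed and its product quenches rhodamine fluorescence; 0% = enzyme reaction without inhibitor and -100% = no enzyme wells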
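Compounds were incubated with enzyme (final 15 nM) for 15 min at room temperature before substrate addition started the reaction. Fluorescence at 525 nm excitation, 598 nm emission was recorded immediately and after 30 minutes.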
G9a inh: qHTS Assay for Inhibitors of Histone Lysine Methyltransferase G9a | Histone-lysine N-methyltransferase EHMT2 (Homo sapiens), Q96KQ7 | G9a H3K9 monomethylation, AlphaScreen, 2 h | Potency, µM (titrated, usually from 102 µM), for the others: top-dose activity, negative = inhibition, most hits filed as inhibitors | 350,000 tested, 8.8% active | AID 504332, 2011; note: % is set by controls: 0 for no effect and ±100 for the full control effect; nearly all actives have a fitted effect of over 75% in size
Target sequence (Q96KQ7 913-1193 limits assumed): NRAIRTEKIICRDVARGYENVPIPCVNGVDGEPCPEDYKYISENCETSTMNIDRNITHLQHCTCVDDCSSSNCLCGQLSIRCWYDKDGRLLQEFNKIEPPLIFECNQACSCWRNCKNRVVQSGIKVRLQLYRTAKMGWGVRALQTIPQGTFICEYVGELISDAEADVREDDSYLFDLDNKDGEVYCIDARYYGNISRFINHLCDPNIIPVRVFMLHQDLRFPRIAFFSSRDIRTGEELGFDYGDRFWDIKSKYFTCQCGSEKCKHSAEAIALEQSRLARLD
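Quantitative HTS format: methyltransferase activity on a biotin-tagged H3K9 peptide is measured by AlphaScreen, using a rabbit anti-monomethyl-H3K9 antibody with streptavidin donor and anti-IgG acceptor beads. Final levels are 20 nM enzyme, 500 nM peptide, 20 uM SAM; 2 h RT.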
* hit, by the source's call; ? = inconclusive; · = not tested or not shown; ! = not confirmed by another sample; [ ] = dose if it differs, or a comment. Calls come from the whole dose curve; as a rule, active = well fitted curve in the direction sought with a large enough effect; inconclusive = small, poorly fitted or top-dose-only effect, or another doubt; inactive = no such curve, though single readings can be large; an effect the other way counts as inactive or inconclusive. Potency is the fitted concentration of half-maximal effect.

SMILES	BAZ2B block	HP1b chromo inh	L3MBTL1 inh	JMJD2A Tudor inh	Sfp PPTase inh	G9a inh
C=CCOc1c(Br)cc(CNn2c(C)n[nH]c2=S)cc1OCC	-32%	23%	-9%	?	-7%	16µM*
CCc1cccc(CC)c1NC(=S)NCCc1c(C)[nH]c2ccccc12	32µM*	-16%	-15%	45µM*	14%	45µM*
CCS(=O)(=O)N1CCc2cc(C(=O)Nc3ccc(OC)c(Cl)c3)ccc21	?	18%	·	-36%	·	?
O=C(NC(=S)Nc1ccc2nc[nH]c2c1)c1ccccc1	-22%	10%	·	-19%	-2%	50µM*
c1ccc(Cn2c(NCc3ccncc3)nc3ccccc32)cc1	-16%	66%	1%	-19%	-14%	-18%
CCOc1ccccc1NC(=O)Cn1nnc2sc3c(c2c1=O)CCC(C(C)(C)C)C3 (stereo not given)	9%	59%	·	-16%	·	9%[59 µM]
c1ccc2c(c1)ncn2Cc1nnc2sc(-c3ccncc3)nn12	-25%	-26%	0%	?	16µM*	?
Cc1ccc(S(=O)(=O)c2nc(NCc3ccc4c(c3)OCO4)sc2Cl)cc1	-1%	5%	-15%	-30%	0%	32µM*
Cc1c(C(=O)NCC(c2ccc(Cl)cc2)N2CCOCC2)oc2ccccc12 (stereo not given)	-18%	30%	·	-19%	·	-7%[59 µM]
OCC1OC(C#Cc2ccccc2)C=CC1O (stereo not given)	·	·	·	·	16%	·
CC(=O)Oc1ccccc1N(C(C)=O)S(=O)(=O)c1ccc(C)cc1	·	27%	·	-14%	0%	-28%
N#Cc1nc(-c2ccc(COc3ccccc3)o2)oc1N1CCCCC1	5µM*	?	·	?	·	4.5µM*
O=C(NNc1ccccc1[N+](=O)[O-])Nc1ccc(F)cc1F	-15%	6%	·	-27%	-6%	32µM*
COc1ccc(NC(=O)COC(=O)c2cc(=O)c3ccccc3o2)cc1OC	3%	29%	2%	-5%	·	?
O=C(Nc1ccc(NC(=O)c2ccccc2Cl)cc1)c1cccnc1	7%	27%	·	-6%	18%	20%
COc1ccccc1C(=O)COC(=O)CNC(=O)c1ccc(Br)o1	1%	50%	7%	-14%	·	50µM*
O=C(OCc1ccccc1F)c1ccc(-c2nnn(Cc3ccccc3)n2)cc1	11%	101%	·	71%	·	1%[59 µM]
O=C1NC(=Nc2ccccc2Cl)S/C1=C\c1cccc([N+](=O)[O-])c1	50µM*	32%	-9%	?	-8%	?
Cc1nnc(NC(=O)c2ccc3ccccc3c2)o1	28µM*	31%	-18%	50µM*	-11%	7%[59 µM]
COc1ccc(OC)c(S(=O)(=O)n2nnc3ccccc32)c1	?	37%	10%	-10%	6%	-29%[59 µM]
Cc1cc2cc(CNC(=S)Nc3ccc(OC(F)F)cc3)ccc2[nH]1	45µM*	-15%	-6%	?	-1%	-20%
Cc1ccc2[nH]c(C)c(CCNC(=O)C3CCCCC3C(=O)OCC(F)(F)F)c2c1 (stereo not given)	?	-21%	-19%	71µM*	-5%	-43%[59 µM]
CNCc1ccccc1Sc1ccc(O)c(O)c1	?	?	?	79µM*	?	13µM*
O=C(CN1C(=O)C2CCCCN2c2ccc(C(=O)N3CCCC3)cc21)NCc1ccccc1F (stereo not given)	1%	29%[57 µM]	·	-10%	·	4%[59 µM]
CCCCCC(=O)NNC(=O)Cc1ccc([N+](=O)[O-])cc1	7%	6%	·	-10%	4%	-40%
SMILES	BAZ2B block	HP1b chromo inh	L3MBTL1 inh	JMJD2A Tudor inh	Sfp PPTase inh	G9a inh
Cc1ccc(S(=O)(=O)c2cn(C)c3cc(N4CCCC(C)C4)c(F)cc3c2=O)c(C)c1 (stereo not given)	-3%	-9%	·	-23%	·	2%[59 µM]
CCOc1ccc(-n2c(SCC(=O)N3CCc4ccccc43)nc3c([nH]c4ccccc43)c2=O)cc1	3%	14%[57 µM]	·	-14%	·	6%[59 µM]
O=C(CCCN1C(=O)/C(=C\c2ccccc2)SC1=S)Nc1ccc(C(=O)O)cc1	-26%	-23%	·	?	7%	?
COc1c(OC)c(O)c2c(=O)cc(-c3c(O)cccc3O)oc2c1OC	-22%	8%	-20%	-28%	20µM*	13%[12.7 µM]
CCOC(=O)N1CCN(S(=O)(=O)c2ccc(C(=O)Nc3nc4ccccc4s3)cc2)CC1	5%	22%	6%	-14%	-3%	50µM*
CCOC(=O)c1[nH]cnc1C(=O)Nc1cccc(OC)c1	?	29%	·	?	5%	28µM*!
CC(=O)c1ccc(NC(=O)c2sc3nc(N4CCOCC4)c4c(c3c2N)CCCC4)cc1	-28%	30%	·	5%	?	25µM*
Cc1ccc(S(=O)(=O)N2CCN(C(=O)COC(=O)c3ccc(O)cc3)CC2)c(C)c1	3%	1%	-12%	89µM*	·	22%[0.501 µM]
O=C(/C=C/c1cccs1)N1CCN(c2ccc(F)cc2)CC1	-5%	23%	-4%	-8%	7%	-3%
